Results: PubChem BioAssay (Tox21)
Records with an inconclusive call do not appear. Activity calls are given as the source filed them. Unless noted, calls follow the shape of the dose curve; as a rule, active = well fitted curve in the direction sought with a large enough effect in the repeat runs; inconclusive = weak or mixed curves; inactive = no such curve, though single readings can be large; an effect the other way counts as inactive or inconclusive.

What was measured:
[1] = molecular target: Nuclear receptor subfamily 1 group I member 3 (Homo sapiens) (UniProt Q14994); test: qHTS assay to identify small molecule agonists of the constitutive androstane receptor (CAR) signaling pathway (AID 1224839); also: series mostly up to about 92 µM; nearly all actives have a fitted effect of over 15% in size
Method in brief: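 A 15-concentration quantitative screen uses HepG2 cells co-transfected stably with human CAR and CYP2B6-2.2kb reporter. Treatment lasts 24 h with 0.75 uM PK11195 final present; ONE-Glo luminescence is the signal.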

[2] = qHTS assay to identify small molecule antagonists of the estrogen related receptor signaling pathway with the pleiotropic PPARgamma coactivator (PGC) from Tox21 10K library - cell viability counter screen (AID 1224840; active = well fitted cell-killing curve with a large enough effect in the repeat runs, not every such curve was filed as active; also: nearly all actives have a fitted effect of over 40% in size)
Method in brief: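 Cell viability is measured by CellTiter-Fluor fluorescence in PGC/ERR cells that receive compounds after a 6-hour attachment period and are then incubated 17.5 hours at 37 C.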

[3] = molecular target: Thyrotropin receptor (Homo sapiens) (UniProt P16473); test: qHTS assay to identify small molecule agonists of the thyroid stimulating hormone receptor (TSHR) signaling pathway (AID 1224843; calls by dose curve; also: nearly all actives have a fitted effect of over 45% in size)
Method in brief: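 A cell-based cAMP HTRF format was run in TSHR-transfected HEK293 cells, 800 per well. Treatment: 30 min, room temperature. Detection: 1 h with labelled cAMP and anti-cAMP cryptate. Concentration-response over 15 points, three replicates.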

[4] = qHTS assay to identify small molecule agonists of the hypoxia (HIF-1) signaling pathway - cell viability counter screen (AID 1224844; calls by dose curve; also: nearly all actives have a fitted effect of over 50% in size)
Method in brief: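 Viability counter screen: HRE-bla ME-180 cells plated 5 hrs before compound addition, treated 17 hrs at 37C and 5% CO2, then CellTiter-Glo added after the FRET reporter read; luminescence after 30 min.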

[5] = qHTS assay to identify small molecule agonists of H2AX - cell viability counter screen (AID 1224847; calls by dose curve; also: top concentration of the series differs between compounds; nearly all actives have a fitted effect of over 30% in size)
Method in brief: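 We seed wild-type CHO-K1 cells overnight, treat them for 3 hr at 37C with compounds in 15-concentration series, and quantify remaining viability by CellTiter-Glo luminescence.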

[6] = qHTS RealTime-Glo MT Cell Viability Assay in HepG2 cells - 24 hour (AID 1224867); also: nearly all actives have a fitted effect of over 50% in size
Method in brief: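 Cells + NanoLuc/prosubstrate dispensed (600 cells/well) → 5 h at 37 C/5% CO2 → compounds in DMSO transferred → 40 h incubation at 37 C, luminescence read at 0, 8, 16, 24, 32, 40 h.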

[7] = qHTS RealTime-Glo MT Cell Viability Assay in HEK293 cells - 32 hour (AID 1224868); also: top concentration of the series differs between compounds; nearly all actives have a fitted effect of over 50% in size
Method in brief: (§1)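 Tox21 10K qHTS, HEK293, 600 cells/well, RealTime-Glo reagent co-dispensed with cells; 5 h preincubation, compound by pintool, 37 C, luminescence at 0–40 h.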

[8] = A CellTox Green Cytotoxicity Assay to monitor cytotoxicity in HEK293 cells - 0 hour (AID 1224869); also: nearly all actives have a fitted effect of over 50% in size
Method in brief: (§2)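 Dead-cell fluorescence measured kinetically: asymmetric cyanine dye, HEK293, 600 cells/well, 5 h settle, 23 nL cpd/DMSO, 37 C, reads 0–40 h every 8 h.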

[9] = qHTS RealTime-Glo MT Cell Viability Assay in HepG2 cells - 40 hour (AID 1224870); also: nearly all actives have a fitted effect of over 50% in size
Method in brief: (§3)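 Real-time viability: cells seeded at 600 per well together with NanoLuc and cell-permeant prosubstrate, compounds added after 5 h incubation. Luminescence tracked at 0, 8, 16, 24, 32 and 40 h of exposure.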

[10] = A CellTox Green Cytotoxicity Assay to monitor cytotoxicity in HEK293 cells - 40 hour (AID 1224871); also: nearly all actives have a fitted effect of over 45% in size
Method in brief: as §2

[11] = qHTS RealTime-Glo MT Cell Viability Assay in HEK293 cells - 16 hour (AID 1224872)
Method in brief: as §1

[12] = qHTS RealTime-Glo MT Cell Viability Assay in HEK293 cells - 40 hour (AID 1224874); conditions: RealTime-Glo luminescence; max response: hits give low values; also: nearly all actives have a fitted effect of over 50% in size
Method in brief: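 600 HEK293 cells per well, dispensed already mixed with RealTime-Glo MT reagents. Compound dosing came 5 h later. The same wells were read for luminescence at 0, 8, 16, 24, 32 and 40 h of exposure at 37 C.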

[13] = A CellTox Green Cytotoxicity Assay to monitor cytotoxicity in HEK293 cells - 24 hour (AID 1224875); also: series mostly up to about 77 µM; nearly all actives have a fitted effect of over 45% in size
Method in brief: as §2

[14] = qHTS assay to identify small molecule agonists of H2AX (AID 1224845; active = well fitted activation curve with a large enough effect in the signal ratio in the repeat runs, not every such curve was filed as active; the % refers to the signal ratio)
Method in brief: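 Phospho-H2AX Ser139 measured by HTRF (ex 320 nm; em 665 and 620 nm) after 24 hr antibody incubation. Compounds, 15 concentrations, 0.76% DMSO, were applied to CHO-K1 cells for 3hr at 37C before lysis.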

[15] = qHTS RealTime-Glo MT Cell Viability Assay in HepG2 cells - 8 hour (AID 1224873); also: nearly all actives have a fitted effect of over 55% in size
Method in brief: as §3

[16] = qHTS assay to identify small molecule agonists of the hypoxia (HIF-1) signaling pathway (AID 1224846; active = well fitted activation curve with a large enough effect in the signal ratio in the repeat runs, not every such curve was filed as active; the % refers to the signal ratio)
Method in brief: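 Agonist mode reporter screen. ME-180 cells stably expressing bla under HRE control received test compounds in DMSO for 17 hrs (37C, 5% CO2), and beta-lactamase activity was then detected with the CCF4-AM FRET substrate.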
% is scaled to controls: 0 for no effect and ±100 for the full control effect.

Thyrotropin receptor (Homo sapiens), sequence (P16473 whole entry, looked up): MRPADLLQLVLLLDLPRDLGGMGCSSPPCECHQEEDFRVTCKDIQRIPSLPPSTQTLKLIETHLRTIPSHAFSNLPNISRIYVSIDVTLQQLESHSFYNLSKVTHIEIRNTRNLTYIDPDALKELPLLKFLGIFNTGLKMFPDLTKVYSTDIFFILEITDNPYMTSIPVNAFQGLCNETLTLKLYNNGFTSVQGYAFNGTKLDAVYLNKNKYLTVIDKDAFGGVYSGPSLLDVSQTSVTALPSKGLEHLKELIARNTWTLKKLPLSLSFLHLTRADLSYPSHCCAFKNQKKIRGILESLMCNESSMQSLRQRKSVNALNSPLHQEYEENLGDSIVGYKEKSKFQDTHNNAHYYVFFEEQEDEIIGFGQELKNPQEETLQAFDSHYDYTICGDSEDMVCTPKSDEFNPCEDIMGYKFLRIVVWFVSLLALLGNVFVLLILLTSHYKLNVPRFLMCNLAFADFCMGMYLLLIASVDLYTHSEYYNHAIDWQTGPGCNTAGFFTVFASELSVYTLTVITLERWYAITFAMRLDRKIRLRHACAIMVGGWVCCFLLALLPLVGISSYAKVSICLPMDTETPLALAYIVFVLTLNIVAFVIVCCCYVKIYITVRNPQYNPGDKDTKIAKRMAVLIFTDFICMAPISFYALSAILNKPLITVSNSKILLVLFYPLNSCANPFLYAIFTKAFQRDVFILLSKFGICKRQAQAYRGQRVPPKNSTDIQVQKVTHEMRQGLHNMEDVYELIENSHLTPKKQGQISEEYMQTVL
Nuclear receptor subfamily 1 group I member 3 (Homo sapiens), sequence (Q14994 whole entry, looked up): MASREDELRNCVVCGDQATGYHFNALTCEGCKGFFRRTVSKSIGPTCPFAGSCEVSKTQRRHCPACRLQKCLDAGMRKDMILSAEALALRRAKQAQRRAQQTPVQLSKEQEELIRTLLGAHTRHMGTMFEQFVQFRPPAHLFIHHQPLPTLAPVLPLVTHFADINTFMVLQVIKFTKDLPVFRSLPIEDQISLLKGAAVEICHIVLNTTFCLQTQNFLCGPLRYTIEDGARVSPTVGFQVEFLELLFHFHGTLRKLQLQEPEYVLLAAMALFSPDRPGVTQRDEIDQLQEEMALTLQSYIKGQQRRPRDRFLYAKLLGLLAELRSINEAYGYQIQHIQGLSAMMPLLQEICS

CC(=O)O[C@H]1C[C@@H]2CC[C@@]1(C)C2(C)C
inactive: Potency [1] | outcome [2] | outcome [3] | outcome [4] | outcome [5] | outcome [6] | Potency [7] | Potency [8] | outcome [9] | Potency [10] | Potency [11] | max response [12] 4.28% | Potency [13]

CC(O)COC(C)(C)C (stereo not drawn)
inactive: Potency [1] | outcome [2] | outcome [3] | outcome [4] | outcome [14] | outcome [6] | Potency [7] | outcome [9] | Potency [10] | Potency [11] | outcome [15] | max response [12] 7.99%

Cc1ccc(N)cc1S(=O)(=O)O
inactive: Potency [1] | outcome [2] | outcome [3] | outcome [4] | outcome [16] | outcome [5] | outcome [6] | Potency [7] | Potency [8] | outcome [9] | Potency [10] | Potency [11] | outcome [15] | max response [12] 7.16% | Potency [13]

CC1=NN(c2ccc(S(=O)(=O)O)cc2)C(=O)C1
inactive: Potency [1] | outcome [2] | outcome [3] | outcome [4] | outcome [16] | outcome [5] | Potency [7] | Potency [8] | outcome [9] | Potency [10] | Potency [11] | outcome [15] | max response [12] 3.12% | Potency [13]

OC[C@H]1O[C@@H](O[C@@H]2[C@@H](CO)O[C@](O)(CO)[C@H]2O)[C@H](O)[C@@H](O)[C@H]1O
inactive: Potency [1] | outcome [2] | outcome [3] | outcome [14] | outcome [16] | outcome [5] | outcome [6] | Potency [7] | Potency [8] | outcome [9] | Potency [10] | Potency [11] | outcome [15] | max response [12] 1.5%

O=C1NC(c2ccccc2)(c2ccccc2)C(=O)N1COP(=O)(O)O
inactive: Potency [1] | outcome [2] | outcome [3] | outcome [14] | outcome [16] | outcome [5] | outcome [6] | Potency [7] | Potency [8] | outcome [9] | Potency [10] | Potency [11] | outcome [15] | max response [12] -5.37% | Potency [13]

O=S(=O)(O)c1ccc2c(N=Nc3ccc(S(=O)(=O)O)c4ccccc34)c(O)c(S(=O)(=O)O)cc2c1
inactive: activation [1] 0.066% [at 8.39 µM] | viability change, negative = cytotoxic [2] -10.3% [at 8.39 µM] | activation [3] 3.55% [at 8.39 µM] | activity change, negative = cytotoxicity [4] -2.23% [at 6.97 µM] | activity change, negative = cytotoxicity [5] -5.59% [at 14 µM] | activity change, negative = cytotoxicity [6] -1.89% [at 6.97 µM] | activity change, negative = cytotoxic [7] 7.73% [at 6.97 µM] | cytotoxicity [8] 3.08% [at 6.97 µM] | activity change, negative = cytotoxic [9] -7.38% [at 6.97 µM] | cytotoxicity increase [10] 7.83% [at 6.97 µM] | activity change, negative = cytotoxicity [11] 5.03% [at 6.97 µM] | max response [12] 4.14%

CC(C)=CCC/C(C)=C/COC=O
inactive: Potency [1] | outcome [2] | outcome [3] | outcome [4] | outcome [16] | outcome [5] | Potency [7] | Potency [8] | outcome [9] | Potency [10] | Potency [11] | outcome [15] | max response [12] 0.565%

C[C@]12CCC(=O)C=C1CC[C@H]1[C@@H]3CC[C@](O)(C(=O)CO)[C@@]3(C)C[C@H](O)[C@@]12F
inactive: Potency [1] | outcome [2] | outcome [3] | outcome [4] | outcome [16] | outcome [5] | outcome [6] | Potency [7] | Potency [8] | outcome [9] | Potency [10] | Potency [11] | outcome [15] | max response [12] -26.1% | Potency [13]

CC(C)c1ccc(C=O)cc1
inactive: Potency [1] | outcome [2] | outcome [3] | outcome [14] | outcome [16] | outcome [5] | outcome [6] | Potency [7] | Potency [8] | outcome [9] | Potency [10] | Potency [11] | outcome [15] | max response [12] 13.2% | Potency [13]

O=Cc1cc2ccccc2o1
inactive: Potency [1] | outcome [2] | outcome [3] | outcome [14] | outcome [16] | outcome [5] | outcome [6] | Potency [7] | Potency [8] | outcome [9] | Potency [10] | Potency [11] | outcome [15] | max response [12] -1.57% | Potency [13]

COC(=O)CCCCC(=O)O
inactive: Potency [1] | outcome [2] | outcome [3] | outcome [14] | outcome [16] | outcome [5] | outcome [6] | Potency [7] | Potency [8] | outcome [9] | Potency [10] | Potency [11] | outcome [15] | max response [12] 8.26% | Potency [13]

CN1CCOC(c2ccccc2)c2ccccc2C1 (stereo not drawn)
inactive: Potency [1] | outcome [2] | outcome [3] | outcome [14] | outcome [6] | Potency [7] | Potency [8] | outcome [9] | Potency [10] | Potency [11] | outcome [15] | max response [12] 0.485% | Potency [13]

[O]=[Mo](=[O])=[O]
inactive: activation [1] -3.75% [at 19 µM] | viability change, negative = cytotoxic [2] -2.25% [at 19 µM] | activation [3] -6.48% [at 19 µM] | activation [16] -0.622% [at 15.8 µM] | activity change, negative = cytotoxicity [5] -2.98% [at 31.6 µM] | activity change, negative = cytotoxicity [6] 2.84% [at 15.8 µM] | activity change, negative = cytotoxic [9] -4.78% [at 15.8 µM] | cytotoxicity increase [10] -43.2% [at 15.8 µM] | viability change, negative = cytotoxic [15] 2.7% [at 15.8 µM]

CC1(C)[C@H]2CC[C@](C)(C2)[C@H]1O
inactive: Potency [1] | outcome [2] | outcome [3] | outcome [14] | outcome [16] | outcome [6] | Potency [7] | Potency [8] | outcome [9] | Potency [10] | Potency [11] | max response [12] -1.99% | Potency [13]

C=CCN1C[C@H](C(=O)N(CCCN(C)C)C(=O)NCC)C[C@@H]2c3cccc4[nH]cc(c34)C[C@H]21
inactive: outcome [2] | outcome [3] | outcome [4] | outcome [14] | outcome [16] | outcome [5] | outcome [6] | Potency [7] | Potency [8] | outcome [9] | Potency [10] | Potency [11] | outcome [15] | max response [12] 0.226% | Potency [13]

OC1OCCOC1O (stereo not drawn)
inactive: outcome [2] | outcome [3] | outcome [4] | outcome [14] | outcome [16] | outcome [5] | outcome [6] | Potency [7] | Potency [8] | outcome [9] | Potency [10] | Potency [11] | outcome [15] | max response [12] 9.9% | Potency [13]
